A number with no mark means an inactive call. Active and inactive are the calls of the source. Cut-off read from the data, not from the text of the source, unless noted: active = inhibition above about 36%; inactive = the rest.
Key:
[1] = system: transactivating tegument protein VP16 (Human herpesvirus 1); assay: VP16 transactivation reporter inhibitors, counter-screen for SRC2 inhibitor project, cell-based, luminescence, single concentration (AID 652007); conditions: cell-based VP16 transactivation luciferase reporter, at 8.9 µM, stronger effect = higher value
[2] = molecular target: Nuclear receptor coactivator 2 (Homo sapiens) (UniProt Q15596); assay: SRC2 coactivator transcriptional activity inhibitors, confirmation, cell-based, luminescence, HEK293, triplicate (AID 652008;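 active = mean inhibition above 46.5%, the solvent-only control mean plus 3 SD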;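 note: 0% = DMSO-treated cells and 100% = Gossypol at 36 µM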); conditions: HEK293 GAL4-SRC2 luciferase reporter, at 8.9 µM, stronger effect = higher value
Nuclear receptor coactivator 2 (Homo sapiens), sequence (Q15596 whole entry, looked up, the tested form may be a part): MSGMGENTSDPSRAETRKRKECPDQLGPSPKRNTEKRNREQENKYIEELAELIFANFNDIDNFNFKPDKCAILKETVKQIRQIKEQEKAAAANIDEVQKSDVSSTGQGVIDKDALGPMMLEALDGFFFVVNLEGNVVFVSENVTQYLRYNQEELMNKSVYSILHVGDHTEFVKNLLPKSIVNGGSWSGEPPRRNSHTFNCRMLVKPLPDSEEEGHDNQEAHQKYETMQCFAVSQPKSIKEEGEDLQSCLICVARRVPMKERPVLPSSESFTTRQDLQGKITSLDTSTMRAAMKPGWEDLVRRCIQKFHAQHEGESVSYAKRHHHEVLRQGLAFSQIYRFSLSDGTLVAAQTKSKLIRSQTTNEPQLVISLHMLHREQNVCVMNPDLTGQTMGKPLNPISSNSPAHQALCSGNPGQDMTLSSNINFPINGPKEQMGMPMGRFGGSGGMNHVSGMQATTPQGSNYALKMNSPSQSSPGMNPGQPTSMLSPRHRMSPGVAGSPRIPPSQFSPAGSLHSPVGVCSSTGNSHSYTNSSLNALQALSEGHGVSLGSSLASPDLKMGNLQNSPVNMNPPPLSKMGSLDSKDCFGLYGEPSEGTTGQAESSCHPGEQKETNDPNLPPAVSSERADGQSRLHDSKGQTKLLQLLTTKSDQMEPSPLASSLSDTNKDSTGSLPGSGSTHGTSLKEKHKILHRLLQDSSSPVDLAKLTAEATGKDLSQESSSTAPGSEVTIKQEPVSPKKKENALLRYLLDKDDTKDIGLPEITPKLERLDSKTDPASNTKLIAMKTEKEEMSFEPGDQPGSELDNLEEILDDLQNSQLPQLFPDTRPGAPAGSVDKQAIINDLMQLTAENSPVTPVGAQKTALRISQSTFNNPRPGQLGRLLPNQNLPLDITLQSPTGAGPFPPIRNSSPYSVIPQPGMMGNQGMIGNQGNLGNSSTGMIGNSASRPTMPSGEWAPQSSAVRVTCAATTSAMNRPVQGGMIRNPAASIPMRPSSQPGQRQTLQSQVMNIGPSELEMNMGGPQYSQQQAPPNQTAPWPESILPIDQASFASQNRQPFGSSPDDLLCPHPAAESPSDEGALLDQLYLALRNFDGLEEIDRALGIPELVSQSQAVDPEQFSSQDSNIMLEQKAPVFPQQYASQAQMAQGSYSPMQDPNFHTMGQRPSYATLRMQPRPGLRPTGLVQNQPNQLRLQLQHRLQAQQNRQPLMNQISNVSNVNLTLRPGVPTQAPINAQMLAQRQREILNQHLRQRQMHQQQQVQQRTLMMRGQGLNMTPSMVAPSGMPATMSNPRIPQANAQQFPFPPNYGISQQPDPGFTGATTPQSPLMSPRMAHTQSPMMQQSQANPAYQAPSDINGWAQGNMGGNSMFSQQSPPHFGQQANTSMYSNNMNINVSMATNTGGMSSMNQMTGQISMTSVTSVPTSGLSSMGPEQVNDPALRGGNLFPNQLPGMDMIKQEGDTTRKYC

Row | SMILES | inhibition [1] | inhibition [2]
1 | COc1cc(N(C(C)=O)c2ccc(O)cc2)c2ncccc2c1 | 1.2% | 2.41%
2 | CC(C)(C)c1nnc2sc(SCC(=O)c3cccs3)nn2c1=O | 15.5% | 30%
3 | Cc1ccc(C(=O)O/N=C(\N)c2ccccn2)cc1 | -66.4% | -57%
4 | CCOc1ccc(-n2nc3ccc(N)cc3n2)cc1 | -14.3% | 66% (active)
5 | O=C(CN1C(=O)NC2(CCCCC2)C1=O)Oc1ccc2c(C(F)(F)F)cc(=O)oc2c1 | -11.6% | -1.74%
6 | CC(C)(c1ccc(O)cc1)c1ccc(O)c(C(=O)O)c1 | -8.08% | -5.54%
7 | CCOc1cc(NC(=S)NCc2ccco2)c(OCC)cc1NC(=O)CC | -10.4% | -9.88%
8 | O=C1C2CCCN2C(=S)N1C1CCCCC1 (stereo unspecified) | 1.86% | 3.89%
9 | CCc1ccc(C(=O)N2CCN(c3ccc(NC(=O)c4cccnc4)cc3)CC2)cc1 | -14.2% | -9.49%
10 | O=c1[nH][nH]c(-c2ccccc2O)c1C(C[N+](=O)[O-])c1ccc(Br)cc1 (stereo unspecified) | 24.3% | -0.61%
11 | Cc1csc2ncnc(N3CCN(C(=O)Nc4ccc(OC(F)(F)F)cc4)CC3)c12 | 1.45% | 26.6%
12 | COc1cc(CNS(=O)(=O)c2ccc3c(c2)CC(C)N3C(=O)C2CCC2)cc(OC)c1OC (stereo unspecified) | 5.37% | 29.3%
13 | Nc1ccc2oc(-c3cccc4ccccc34)nc2c1 | 38.3% (active) | 48.8% (active)
14 | Cc1cccc(C)c1NC(=O)CN1CCN(C/C=C/c2ccccc2)CC1 | -15.1% | -3.36%
15 | CCc1ccc(C=C2SC(=S)N(CCCC(=O)Nc3ccc(C(=O)O)cc3)C2=O)cc1 | -9.93% | -5.86%
16 | CCOc1ccccc1OCCCCOc1ccccc1F | -9.29% | -12.6%
17 | O=C(C(O)c1ccc(Br)cc1)N1CCC(Nc2ccc3[nH]ncc3c2)CC1 (stereo unspecified) | -4.16% | -7.36%
18 | O=C(Nc1ccncc1)c1c(Cl)cccc1Cl | -4.71% | 12.5%
19 | O=C(NC12CC3CC(CC(C3)C1)C2)C1CC(=O)N(c2ccccc2)C1 (stereo unspecified) | 9.52% | -0.38%
20 | COc1ccc(C(=O)c2[nH]c(N)c(C(=O)NCCc3c[nH]c4ccccc34)c2-c2ccc(OC)c(OC)c2)cc1 | -9.46% | -4.51%
21 | COc1ccc(CN2C(=O)C(CC(=O)NCCN3CCOCC3)CC(C(=O)N(C(C)C)C(C)C)=C2C)cc1 (stereo unspecified) | 0.37% | -36.3%
22 | COc1ccc(NC(=O)CSc2nnnn2C2CCCCC2)c(OC)c1 | 1.44% | 14.6%
23 | Cc1oc(-c2cccc3ccccc23)nc1CN1CCN(c2ncnc3ccccc23)CC1 | -22.1% | 5.63%
24 | Cc1ccc(Nc2nc(N)nc(CN3CCN(Cc4ccc5c(c4)OCO5)CC3)n2)cc1 | -10.2% | -18.2%
25 | Nc1nc(CCl)nc(Nc2ccccc2)n1 | -25.1% | 8.83%
26 | COc1ccccc1N1CCN(C(CNC(=O)c2ccco2)c2cccnc2)CC1 (stereo unspecified) | -7.16% | -4.45%
27 | CC(C)(C)NC(=O)COC(=O)c1snc(C(=O)NC2CCCCC2)c1N | -7.99% | 8.82%

Row | SMILES | inhibition [1] | inhibition [2]
28 | CCc1ccc(/C=C2\SC(=S)N(CCCC(=O)N3CCN(C)CC3)C2=O)cc1 | -9.42% | 11.9%
29 | Cc1sc(NC(=O)CCCC(=O)O)c(C(N)=O)c1-c1ccccc1 | 37.1% (active) | 75.5% (active)
30 | Cc1cc2c(cc1C)C(=O)NC(C)(C)C2 | 2.03% | 28.2%
31 | COc1cccc(/C=C2/SC(=S)N(CCCC(=O)Nc3ccc(O)cc3)C2=O)c1 | 51.1% (active) | 23.7%
32 | CC(NC(=O)CCc1nnc(-c2ccc(-c3ccccc3)cc2)o1)c1nccs1 (stereo unspecified) | 17% | 58.5% (active)
33 | COC(=O)c1cnn(-c2ccc(Cl)cc2)c1/C=N/NC(N)=S | 22% | 34.7%
34 | COc1ccc(N(C(=O)CCl)C(C(=O)NCCc2ccccc2)c2cccs2)cc1 (stereo unspecified) | 32.7% | 58.1% (active)
35 | S=C(NCc1ccc(Cl)cc1)NC1CCN(Cc2ccccc2)CC1 | -17.5% | 19.2%
36 | Cc1ccc(CC2C(=O)N(c3cc(C)ccc3C)C(=O)C2C)cc1 (stereo unspecified) | 0.03% | 9.44%
37 | COc1ccc(C(C(=O)NC2CCCC2)n2c(CSCCOc3ccccc3)nc3ccccc32)cc1 (stereo unspecified) | 43.5% (active) | 76.4% (active)
38 | O=C(COc1ccc([N+](=O)[O-])cc1)Nc1ccc(C(=O)NCc2cccnc2)cc1 | -13.3% | 27.8%
39 | O=C(CCCSc1nc2ccccc2s1)NC1=NCCS1 | 27.1% | 20.4%
40 | O=C(CCCN1C(=O)/C(=C/c2cccs2)SC1=S)Nc1ccccn1 | 12.4% | 10.9%
41 | CCC(=O)N1N=C(c2cccs2)CC1c1ccc(C)cc1 (stereo unspecified) | -15.8% | -13.8%
42 | CCc1ccc(/C=C2\SC(=S)N(CCCC(=O)Nc3cc(C)on3)C2=O)cc1 | 28.9% | 73.4% (active)
43 | CCCCN(CCCNC(=S)NCCCc1cnc[nH]1)c1ccc(Br)cn1 | -7.99% | 39.1%
44 | COc1ccc(-c2nc(-c3ccccc3)no2)c(OC)c1 | 3.43% | 53.8% (active)
45 | O=C(O)CCSc1ncnc2sc(-c3ccccc3)cc12 | 67.7% (active) | 88.4% (active)
46 | CC(C)[C@H](NC(=O)[C@@H]1Cc2ccccc2CN1)C(=O)Nc1ccc2c(c1)OCCO2 | -21% | -29.4%
47 | CCOC(=O)Cn1c(=O)c2c(nc(N3CCCCC3)n2Cc2ccccc2)n(C)c1=O | -5.76% | 4.93%
48 | COc1ccc(-c2nnc(SCC(=O)Oc3ccc(C)cc3)o2)cc1 | -10% | -4.18%
49 | CCOC(=O)c1c(C)[nH]c(C(=O)Nc2ccc(NC(C)=O)cc2)c1C | 6.79% | 8.17%
50 | O=C(COC(=O)c1ccc(Br)o1)NCC(=O)Nc1ccc(F)cc1 | -21% | -15.8%
51 | CC1=C(C(=O)N2CCOCC2)CC(CC(=O)NCCCCc2ccccc2)C(=O)N1Cc1ccc(C(C)(C)C)cc1 (stereo unspecified) | 12.6% | 2.06%
52 | CC(=O)Nc1cccc(-c2cc(NC(C)=O)c3ncc(-c4ccccc4)n3c2)c1 | -11.4% | 2.68%
53 | CCCN1C2CCCC1CC(NC(=O)c1cccc(Cl)c1)C2 (stereo unspecified) | 4.37% | 40.8%

Source: PubChem BioAssay
